Results taken from the supplement of paper PMC13380429.

System: Vero E6 infected with SARS-CoV-2
Test: inhibition of SARS-CoV-2 cytopathic effect; higher = more antiviral protection, active = above 15
Details: 48 h

Measured: inhibition of SARS-CoV-2 cytopathic effect

O=C(/C=C/N1C[C@H]2C[C@@H]1CN2c1ccccn1)c1ccccc1O
inactive: 1 nM -0.57% | 8.33 nM -1.55% | 100 nM -0.95% | 833.33 nM -5.12% | 10000 nM -2.56%

CCOC(=O)c1ccc(C#Cc2ccc3c(c2)C(C)(C)CCS3)nc1 [tazarotene]
inactive: 1 nM 0.41% | 8.33 nM 0.89% | 100 nM 1.7% | 833.33 nM 3.69% | 10000 nM 0.98%

O=C(NCCN1CCN(c2ncccn2)CC1)C12CC3CC(CC(C3)C1)C2 [adatanserin]
inactive: 1 nM -1.23% | 8.33 nM 0.62% | 100 nM -2.77% | 833.33 nM 2.26% | 10000 nM -1.99%

COCCCN1CCC(NC(=O)c2cc(Cl)c(N)c3c2OCC3)CC1 [prucalopride]
inactive: 1 nM 0.43% | 8.33 nM 1.93% | 100 nM -0.24% | 833.33 nM 3.32% | 10000 nM 1.47%

CC[C@H](/C=C/[C@@H](C)[C@H]1CC[C@H]2[C@@H]3CC=C4C[C@@H](O)CC[C@]4(C)[C@H]3CC[C@]12C)C(C)C [Stigmasterol (Stigmasterin)]
inactive: 1 nM 0.05% | 8.33 nM -0.75% | 100 nM 0.44% | 833.33 nM 0.29% | 10000 nM -0.01%

CO[C@H]1O[C@@H]2O[C@@]3(C)CC[C@H]4[C@H](C)CC[C@@H]([C@H]1C)[C@@]24OO3 [artemether]
inactive: 1 nM 7.32% | 8.33 nM 4.82% | 100 nM 2.64% | 833.33 nM -2.72% | 10000 nM 0.52%

CC1CC(OC(=O)C(O)c2ccccc2)CC(C)(C)C1 (stereo not given) [cyclandelate]
inactive: 1 nM -0.8% | 8.33 nM 0.54% | 100 nM -0.37% | 833.33 nM -0.91% | 10000 nM -1.81%

COc1ccc(OC)c(C(O)C(C)N)c1 (stereo not given) [methoxamine]
inactive: 1 nM 0.07% | 8.33 nM -0.09% | 100 nM 1.61% | 833.33 nM 3.81% | 10000 nM 0.66%

Cc1cc(N2CCOCC2)cc2[nH]c(-c3c(NC[C@@H](O)c4cccc(Cl)c4)cc[nH]c3=O)nc12
inactive: 1 nM -1.74% | 8.33 nM -0.03% | 100 nM -2.39% | 833.33 nM -2.43% | 10000 nM -13.9%

CN(C)CCCOc1nn(Cc2ccccc2)c2ccccc12 [benzydamine]
inactive: 1 nM 1.21% | 8.33 nM 2.44% | 100 nM 2.33% | 833.33 nM 0.09% | 10000 nM -0.14%

Cc1c[nH]c2ncnc(N3CCC(CN)(C(=O)Nc4cccc(OC(=O)N(C)C)c4)CC3)c12
inactive: 1 nM -0.02% | 8.33 nM -1.69% | 100 nM 4.07% | 833.33 nM -0.25% | 10000 nM 5.79%

C(#Cc1nc2ncccc2nc1OCCN1CCCC1)c1ccccc1
active: 10000 nM 15.8%
inactive: 1 nM -1.59% | 8.33 nM -0.87% | 100 nM -1.72% | 833.33 nM 7.05%

Cn1c(=O)cnn(CCCCN2CCN(c3ncccn3)CC2)c1=O
inactive: 1 nM 0.44% | 8.33 nM -0.24% | 100 nM 1.14% | 833.33 nM -0.77% | 10000 nM 1.05%

Cc1ccc(NC(=O)c2ccc(CN3CC[C@H](N(C)C)C3)c(C(F)(F)F)c2)cc1Nc1nccc(-c2cncnc2)n1 [bafetinib]
inactive: 1 nM 3.35% | 8.33 nM -0.19% | 100 nM 0.01% | 833.33 nM -3.15% | 10000 nM -4.8%

CC(C)(C)N1CCC(c2ccccc2)(c2ccccc2)CC1 [budipine]
inactive: 1 nM 0.7% | 8.33 nM 3.31% | 100 nM 2.48% | 833.33 nM -0.28% | 10000 nM 1.72%

CN(Cc1ccc(C(C)(C)C)cc1)Cc1cccc2ccccc12 [butenafine]
inactive: 1 nM 0.43% | 8.33 nM 3.81% | 100 nM 0.84% | 833.33 nM 2.62% | 10000 nM 4.56%

O=C1N(c2ccccc2)c2ccccc2C1(Cc1ccncc1)Cc1ccncc1 [linopirdine]
inactive: 1 nM 2.06% | 8.33 nM 0.32% | 100 nM 1.23% | 833.33 nM -0.29% | 10000 nM 1.14%

C/C1=C/C[C@@H](/C(C)=C/c2csc(C)n2)OC(=O)C[C@H](O)C(C)(C)C(=O)[C@H](C)[C@@H](O)[C@@H](C)CCC1 [epothilone-D]
inactive: 1 nM 2.13% | 8.33 nM -0.55% | 100 nM -1.83% | 833.33 nM -0.53% | 10000 nM -1.4%
